What all share (assay): NCI-60 one-dose screen, 48 h (100 = growth as untreated, 0 = no growth, -100 = all killed)
Conditions in all cases: 10 µM unless noted

The test system of experiment [1] is NCI-H23 lung.
The subject of experiment [2] is NCI-H226 lung.
Experiment [3] relates to NCI-H322M lung.
For experiment [4], the system named is HOP-62 NSCLC.
For experiment [5], the system named is NCI-H460 lung.
In experiment [6] the test system is HOP-92 NSCLC.
Experiment [7] concerns NCI-H522 lung.
Experiment [8] concerns 786-0 renal.
Experiment [9] has as its system COLO 205 colon.
Experiment [10] relates to DU-145 prostate.
The test system of experiment [11] is K-562 leukemia.
For experiment [12], the system named is MALME-3M melanoma.
In experiment [13] the test system is MDA-MB-231 breast.
Experiment [14] concerns RXF 393 renal.
Experiment [15] concerns SF-268 CNS.
Experiment [16] has as its system SF-295 CNS.
Experiment [17] relates to SF-539 CNS.
Experiment [18] has as its system UACC-257 melanoma.
The subject of experiment [19] is M14 melanoma.
Experiment [20] concerns A549/ATCC NSCLC.

Our source for the growth values is PubChem BioAssay (NCI).

Structures are written as SMILES. This is part of a sample that, as a whole, favours compounds with a hit. Of some 83,000 tested, about 20% had one in any assay.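 The test compound was applied at a single concentration to cells in 96-well plates for 48 hours, and percent growth was recorded.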 Unmarked numbers belong to inactive results. Activity calls are given as the source filed them. Rule for the calls: active = growth percent below 10; inactive = the rest.

For `COC(=O)c1c(C(=O)OC)c2c3ccccc3c3ccccc3n2c1C(=O)C(F)(F)F`, the growth in [1] was 89.1%; in experiment [2], 80%; in experiment [3] it was 101%; in [4], 107%; in experiment [5], 105%; in experiment [6], 97.2%. The growth in experiment [7] was 96.4%; in [8] it was 102%; in experiment [9], 108%; in [10], 106%; in [11] it was 97.2%; in [12], 104%. For the same compound, the growth in experiment [13] is 81.6%; in experiment [14], 101%; in [15], 101%; in [16], 94.3%; in experiment [17], 95.2%; in experiment [18], 111%. Besides, in [19], the growth is 97%.
Regarding `O=C(Nc1nc2ccccc2s1)Nc1ccccc1Cl`, the growth is 70.5% in experiment [1]; 31.5% in [2]; 94.3% in experiment [3]; 12.2% in experiment [4]; 66.9% in experiment [5]; 74.3% in experiment [6]. Moreover, the growth in experiment [20] is 74.5%; in experiment [8], 41%; in experiment [9], 97.5%; in [10], 99.9%; in experiment [11] it was 86.2%; in experiment [12] it was 79.7%. The growth was 51.9% in experiment [13]; 73.8% in [14]; 77.3% in experiment [15]; 45% in [16]; 51% in experiment [17]; 98.8% in [18]. Besides, the growth in experiment [19] is 93.7%.
Turning to `COc1ccc2[nH]c(O)c(N=Nc3nc(-c4ccc(Br)cc4)cs3)c2c1`, the growth in experiment [1] is -6.52% (active); in [2], -36.4% (active); in experiment [3], 28.2%; in [4], -10.1% (active); in [5] it was -35.4% (active); in experiment [6], -34.4% (active). Also, the growth in experiment [20] is -41.3% (active); in experiment [8], -81.3% (active); in experiment [9] it was -13.2% (active); in experiment [10], 16%; in experiment [11] it was 17.9%; in experiment [12] it was -36.3% (active). Further, the growth in experiment [13] is 35.7%; in experiment [14] it was -64.2% (active); in [15], 30.5%; in [16], 9.66% (active); in [17], -68.4% (active); in experiment [18], 30.3%. The growth in experiment [19] was 14.4%.
Turning to `C=CCSc1nnc(-c2c(C)nc3sccn23)o1`, the growth in [1] is 88.7%; in [2], 76.1%; in experiment [3], 84.9%; in experiment [4], 106%; in experiment [5], 95.8%; in [6], 72.4%. For the same compound, the growth is 89% in [7]; 89.8% in experiment [8]; 107% in experiment [9]; 110% in experiment [10]; 98.3% in experiment [11]; 109% in experiment [12]. Further, the growth in [13] was 92.6%; in [14] it was 99.9%; in [15], 110%; in experiment [16], 89.2%; in [17], 90.4%; in [18], 86.9%. In [19], the growth is 92.5%.
On to `CS(=O)(=O)Nc1cc(-c2ccc3ncnc(N4CCc5cc(F)c(Cl)cc54)c3c2)cnc1Cl`, for which the growth is 4.88% (active) in experiment [1]; 8.15% (active) in experiment [2]; 8.81% (active) in experiment [3]; 27.8% in experiment [4]; 12.1% in [5]; -20.7% (active) in experiment [6]. In addition, the growth in experiment [7] is 17.7%; in [8] it was 4.55% (active); in experiment [9], -1.45% (active); in experiment [10] it was 10.5%; in experiment [11], 35.8%; in experiment [12], -21.2% (active). The growth is -17.8% (active) in experiment [13]; -5.59% (active) in experiment [14]; 14.9% in [15]; -23.8% (active) in experiment [16]; -22.7% (active) in [17]; -2.81% (active) in experiment [18]. The growth in experiment [19] was 9.59% (active).
Turning to `Cc1cc(C)c2[nH]c(=O)c(C(c3nnnn3Cc3ccc4c(c3)OCO4)N3CCN(C)CC3)cc2c1` (configuration not stated), the growth in experiment [1] is 105%; in experiment [2], 102%; in [3] it was 107%; in experiment [4], 111%; in experiment [5], 112%; in [6] it was 99.9%. The growth in experiment [20] is 105%; in experiment [8], 97.9%; in [9] it was 114%; in experiment [10], 103%; in [11], 107%; in experiment [12], 110%. The growth in experiment [13] is 112%; in experiment [14] it was 114%; in [15], 101%; in experiment [16], 104%; in [17], 104%; in [18], 110%. In addition, the growth in experiment [19] is 111%.
As to `COc1ccc(NC(=O)Nc2nc3ccc([N+](=O)[O-])cc3s2)cc1`, the growth in experiment [1] is -2.33% (active); in [2], 6.28% (active); in [3], 13.1%; in experiment [4] it was 25.4%; in experiment [5], 3.86% (active); in experiment [6] it was -5.8% (active). Also, the growth in experiment [20] was 30.2%; in [8], 35.3%; in experiment [9], 67.9%; in [10] it was 24.8%; in experiment [11] it was 9.59% (active); in experiment [12] it was -1.52% (active). For the same compound, the growth in [13] is 46.1%; in experiment [14] it was -0.305% (active); in experiment [15] it was 38.6%; in [16] it was 35.6%; in [17], 7.77% (active); in [18], 16%. In addition, the growth in [19] was 57.6%.
Consider `Cn1cc(Nc2ncnc(-c3ccc(N4CCCC4)c(C#N)c3)n2)cn1`, for which the growth in experiment [1] is 86%; in [2], 60.6%; in [3], 50.5%; in experiment [4], 90.3%; in [5] it was 50.1%; in experiment [6], 97.6%. Also, the growth in experiment [7] is 8.98% (active); in [8] it was 59.8%; in experiment [9], 72%; in experiment [10] it was 66.5%; in [11], 29.8%; in experiment [12] it was 74.8%. In addition, the growth in experiment [13] was 63.6%; in experiment [14], 50.8%; in [15], 71.9%; in experiment [16] it was 93.2%; in experiment [17] it was 65.2%; in experiment [18], 94%. Also, the growth in experiment [19] was 53.5%.
